Measured values taken from PubChem BioAssay (Tox21).
“And” between values parts separate entries of the source, which are not always exact repeats. Equal entries are not always repeated. Records with an inconclusive call do not appear. Where a call stands in place of a potency, no number is given. Some compounds were tested as several samples or in several runs, with calls that do not always agree. The source made the active and inactive calls. Unless noted, the call rests on the fitted dose curve.

Assays:
[1] = Nuclear factor erythroid 2-related factor 2/antioxidant responsive element (Nrf2/ARE) small molecule agonists: qHTS cell viability counter screen in human keratinocytes (AID 1919968; active means well fitted curve in the direction sought with a large enough effect in the repeat runs; an effect the other way counts as inactive or inconclusive; further: nearly all actives have a fitted effect of over 55% in size; further: potency means the concentration at half of the fitted maximal effect)
Method in brief: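 Cells of the KeratinoSens line were plated at 1,500 per well and left for 5 h before compound transfer from DMSO stocks. After a 23 h incubation (37 C, 5% CO2), CellTiter-Fluor was added. Signal was taken as fluorescence intensity 1 h later.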

[2] = Nuclear factor erythroid 2-related factor 2/antioxidant responsive element (Nrf2/ARE) small molecule agonists: luciferase reporter gene qHTS assay in human keratinocytes (AID 1919969); further: nearly all actives have a fitted effect of over 35% in size; further: potency means the concentration at half of the fitted maximal effect
[3] = biological target: Gonadotropin-releasing hormone receptor (Homo sapiens) (UniProt P30968); assay: Human gonadotropin-releasing hormone receptor (GnRHR) small molecule agonists, calcium flux assay in GnRHR-HEK293 cells (AID 1920063); further: nearly all actives have a fitted effect of over 35% in size
Method in brief: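 Compounds dissolved in DMSO are pin-transferred onto dye-loaded GnRHR-HEK293 cells, which were seeded 18 h before at 37 C/5% CO2. Calcium signal is read as fluorescence intensity at 1 s intervals for 3 min.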

[4] = biological target: KiSS-1 receptor (Homo sapiens) (UniProt Q969F8); assay: Human kisspeptin (KISS1R) small molecule agonists, calcium flux assay in KISS1R-HEK293 cells (AID 1920064; active means well fitted curve in the direction sought with a large enough effect in the repeat runs; an effect the other way counts as inactive or inconclusive)
Method in brief: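 Cell line: HEK293, stable human KISS1R. Dye loading 1 h at 37 C after 18 h culture. Read: kinetic fluorescence, 480/540 nm, 3 min at 1 s intervals.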

[5] = G protein-coupled receptor (GPCR) small molecule agonists, calcium flux assay: HEK293 wild type cell line counter screen (AID 1920065)
Method in brief: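 Tox21 10K compounds, 15 concentrations each in triplicate, pin-transferred in DMSO onto dye-loaded cells; kinetic read at 480/540 nm for 3 min, 1 s intervals.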

[6] = p53 small molecule agonists, cell-based qHTS assay with human liver microsomes (AID 1963577)
Method in brief: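 p53RE-bla reporter cells were pre-incubated 5 h at 37 C, then treated with compounds plus human liver microsomes (0.5 mg/mL final) and NADPH (0.5 mg/mL final) for 16 h at 37 C. Beta-lactamase activity was read by LiveBLAzer fluorescence after 2 h at room temperature.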

[7] = p53 small molecule agonists, cell-based qHTS assay with rat liver microsomes: qHTS cell viability counter screen (AID 1963580); further: nearly all actives have a fitted effect of over 45% in size; further: potency means the concentration at half of the fitted maximal effect
Method in brief: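 Rat liver microsome (0.5 mg/mL final) and NADPH (0.5 mg/mL final) co-incubation with compounds for 16 h at 37 C on HCT-116 p53RE-bla cells; cytotoxicity taken from intracellular ATP luminescence.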

[8] = p53 small molecule agonists, cell-based qHTS assay: qHTS cell viability counter screen (AID 1963581); further: nearly all actives have a fitted effect of over 45% in size
Method in brief: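 ATP content measured by luminescence in HCT-116 p53RE-bla cells treated 16 h at 37 C, same wells as the reporter screen.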

[9] = p53 small molecule agonists, cell-based qHTS assay (AID 1963582; active means well fitted activation curve with a large enough effect in the signal ratio in the repeat runs, not every such curve was filed as active; the % refers to the signal ratio; further: potency means the concentration at half of the fitted maximal effect)
Method in brief: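 16 h compound exposure (37 C) of p53 response element–bla cells, preceded by 5 h recovery at 37 C/5% CO2; read-out via LiveBLAzer B/G FRET substrate, 2 h RT, fluorescence intensity.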

[10] = biological target: 5-hydroxytryptamine receptor 2A (Homo sapiens) (UniProt P28223); assay: 5-hydroxytryptamine receptor 2A (HTR2A) small molecule antagonists, cell-based qHTS assay (AID 1963586); further: nearly all actives have a fitted effect of over 45% in size; further: potency means the concentration at half of the fitted maximal effect
Method in brief: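 CHO cells stably expressing human HTR2A were plated for 18 h at 37 C, then loaded with calcium dye for 1 h. Compounds were preincubated 5 min at room temperature before DOI (4 nM solution) was added. Kinetic fluorescence was read for 3 min.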

[11] = biological target: 5-hydroxytryptamine receptor 2A (Homo sapiens) (UniProt P28223); assay: 5-hydroxytryptamine receptor 2A (HTR2A) small molecule agonists, cell-based qHTS assay (AID 1963587); further: nearly all actives have a fitted effect of over 30% in size
Method in brief: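 Kinetic calcium-flux fluorescence (2 min, 1 sec intervals) after compound addition in agonist mode. HTR2A-CHO cells were cultured 18 h, then dye-loaded 1 h at 37 C.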

[12] = biological target: Muscarinic acetylcholine receptor M1 (Homo sapiens) (UniProt P11229); assay: Cholinergic receptor muscarinic 1 (CHRM1) small molecule antagonists, cell-based qHTS assay (AID 1963588); further: nearly all actives have a fitted effect of over 40% in size; further: potency means the concentration at half of the fitted maximal effect
Method in brief: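 Compounds were tested at 15 concentrations in three independent runs. Dye-loaded CHRM1-CHO cells were exposed 5 min at room temperature before stimulation by acetylcholine added at 50nM. Intracellular calcium was read kinetically on FDSS for 3 min.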

[13] = biological target: Muscarinic acetylcholine receptor M1 (Homo sapiens) (UniProt P11229); assay: Cholinergic receptor muscarinic 1 (CHRM1) small molecule agonists, cell-based qHTS assay (AID 1963589); further: nearly all actives have a fitted effect of over 35% in size
Method in brief: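 Homogeneous fluorescence calcium flux, agonist mode. Human M1-expressing CHO cells; compound dosed at 15 concentrations, three independent runs; signal sampled every 1 sec.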

[14] = cAMP Responsive Elements (CRE) small molecule agonists, cell-based qHTS assay (AID 1963590)
Method in brief: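 HEK 293T cells stably bearing CRE-bla were plated at 2,000 cells per well and rested 18 h. Compounds, positive controls or DMSO were added for 3 h at 37 C. LiveBLAzer B/G substrate was then loaded for 2 h at room temperature.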

[15] = cAMP Responsive Elements (CRE) small molecule antagonists, cell-based qHTS assay (AID 1963591; active means well fitted inhibition curve with a large enough effect in the signal ratio in the repeat runs, not every such curve was filed as active; the % refers to the signal ratio)
Method in brief: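 First, CRE-bla HEK293T cells settled 18 h at 37 C. Next, compound and 0.25 uM final NKH477 were applied for 3 h. Last, LiveBLAzer B/G substrate was loaded for 2 h at room temperature.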

[16] = biological target: Beta-2 adrenergic receptor (Homo sapiens) (UniProt P07550); assay: Adrenergic beta2 receptor (ADRB2) small molecule antagonists, cell-based qHTS assay (AID 1963592); further: series mostly up to about 92 µM; nearly all actives have a fitted effect of over 50% in size
Method in brief: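 Assay format: CHO-ADRB2 cells, 18-20hr seeding at 37C/5% CO2, then compound plus 1nM isoproterenol agonist mix for 0.5hr RT. Homogeneous time-resolved fluorescence cAMP detection after 1hr, expressed as 665/615 nm ratio.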

[17] = biological target: Beta-2 adrenergic receptor (Homo sapiens) (UniProt P07550); assay: Adrenergic beta2 receptor (ADRB2) small molecule agonists, cell-based qHTS assay (AID 1963593);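 further: CHO cells stably overexpressing human ADRB2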
Method in brief: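 CHO cells stably over-expressing ADRB2 were plated overnight at 37C, then dosed with compounds plus a stimulation mix containing 100uM IBMX and 25uM Ro-20-1724 for 0.5hr at room temperature. cAMP was measured by HTRF competition, 1hr.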

[18] = biological target: D(2) dopamine receptor (Homo sapiens) (UniProt P14416); assay: Dopamine D2 receptor (DRD2) small molecule agonists, cell-based qHTS assay (AID 1963594); further: nearly all actives have a fitted effect of over 35% in size
Method in brief: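 cAMP accumulation in DRD2-HEK293 cells measured by HTRF after 1 h detection; compounds added 10 min before NKH477 (200nM […]) forskolin-analogue stimulation, 30 min at room temperature, with Ro20-1724 present at 0.1 mM final.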

[19] = biological target: D(2) dopamine receptor (Homo sapiens) (UniProt P14416); assay: Dopamine D2 receptor (DRD2) small molecule antagonists, cell-based qHTS assay (AID 1963595; active means well fitted inhibition curve with a large enough effect in the signal ratio in the repeat runs, with a control signal flat; the % refers to the signal ratio)
Method in brief: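 Antagonist mode in DRD2-HEK293 cells: after compound addition with 0.1 mM Ro20-1724, cells received quinpirole (12 nM) and NKH477 (200 nM) for 30 min at room temperature; HTRF cAMP read after 1 h detection.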

[20] = p53 small molecule agonists, cell-based qHTS assay with human liver microsomes: qHTS cell viability counter screen (AID 1963579); further: nearly all actives have a fitted effect of over 45% in size
Method in brief: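 p53RE-bla cells (4,000/well) were pre-incubated 5 h at 37 C, then given compounds in DMSO plus human liver microsomes (0.5 mg/mL final) and NADPH (0.5 mg/mL final) for 16 h at 37 C. Viability was read by CellTiter-Glo luminescence.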

Sequence of 5-hydroxytryptamine receptor 2A (Homo sapiens) (P28223 whole entry, looked up): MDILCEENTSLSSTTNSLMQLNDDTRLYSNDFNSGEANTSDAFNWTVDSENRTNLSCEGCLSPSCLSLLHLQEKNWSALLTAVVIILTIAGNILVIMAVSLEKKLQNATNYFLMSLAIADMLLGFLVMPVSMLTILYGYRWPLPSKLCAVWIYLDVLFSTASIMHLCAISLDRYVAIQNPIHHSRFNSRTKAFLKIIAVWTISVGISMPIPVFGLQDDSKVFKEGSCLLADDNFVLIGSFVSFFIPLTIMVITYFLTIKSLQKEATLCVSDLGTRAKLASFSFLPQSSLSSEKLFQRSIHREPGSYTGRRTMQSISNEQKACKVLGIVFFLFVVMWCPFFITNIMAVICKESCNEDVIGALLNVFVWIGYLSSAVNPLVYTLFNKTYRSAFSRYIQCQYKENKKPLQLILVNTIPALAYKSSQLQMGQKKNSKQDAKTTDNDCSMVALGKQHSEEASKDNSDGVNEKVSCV
Sequence of KiSS-1 receptor (Homo sapiens) (Q969F8 whole entry, looked up): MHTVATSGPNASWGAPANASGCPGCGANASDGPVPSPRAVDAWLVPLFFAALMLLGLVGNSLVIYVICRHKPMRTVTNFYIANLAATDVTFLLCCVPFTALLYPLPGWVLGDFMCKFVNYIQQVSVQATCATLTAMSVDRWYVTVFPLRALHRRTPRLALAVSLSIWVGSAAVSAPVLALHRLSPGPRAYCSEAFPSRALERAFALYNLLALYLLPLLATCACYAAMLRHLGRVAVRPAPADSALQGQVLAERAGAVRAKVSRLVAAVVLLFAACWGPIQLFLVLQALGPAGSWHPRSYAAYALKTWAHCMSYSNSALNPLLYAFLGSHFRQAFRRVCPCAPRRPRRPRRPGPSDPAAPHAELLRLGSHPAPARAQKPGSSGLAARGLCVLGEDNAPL
Sequence of Gonadotropin-releasing hormone receptor (Homo sapiens) (P30968 whole entry, looked up): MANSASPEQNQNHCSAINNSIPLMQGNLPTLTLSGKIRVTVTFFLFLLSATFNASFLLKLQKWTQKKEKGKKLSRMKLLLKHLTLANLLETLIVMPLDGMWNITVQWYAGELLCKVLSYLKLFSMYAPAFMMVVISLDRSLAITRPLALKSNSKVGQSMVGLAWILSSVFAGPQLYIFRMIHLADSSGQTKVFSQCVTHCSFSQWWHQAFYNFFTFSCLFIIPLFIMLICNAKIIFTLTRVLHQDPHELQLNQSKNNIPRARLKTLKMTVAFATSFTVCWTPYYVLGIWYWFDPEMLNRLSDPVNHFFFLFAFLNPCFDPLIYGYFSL
Sequence of Muscarinic acetylcholine receptor M1 (Homo sapiens) (P11229 whole entry, looked up): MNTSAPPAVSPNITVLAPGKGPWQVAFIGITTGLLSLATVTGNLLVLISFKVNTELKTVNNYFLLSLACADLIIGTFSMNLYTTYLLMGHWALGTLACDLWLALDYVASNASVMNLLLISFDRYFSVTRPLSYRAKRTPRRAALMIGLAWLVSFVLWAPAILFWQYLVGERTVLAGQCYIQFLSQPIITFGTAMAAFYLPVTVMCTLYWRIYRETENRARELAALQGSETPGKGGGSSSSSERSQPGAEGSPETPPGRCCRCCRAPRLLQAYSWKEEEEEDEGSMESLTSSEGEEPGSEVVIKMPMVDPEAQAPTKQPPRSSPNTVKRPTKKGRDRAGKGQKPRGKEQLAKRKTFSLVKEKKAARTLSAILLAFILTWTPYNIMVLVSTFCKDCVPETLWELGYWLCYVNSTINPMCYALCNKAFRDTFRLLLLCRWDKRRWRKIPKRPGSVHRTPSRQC
Sequence of Beta-2 adrenergic receptor (Homo sapiens) (P07550 whole entry, looked up): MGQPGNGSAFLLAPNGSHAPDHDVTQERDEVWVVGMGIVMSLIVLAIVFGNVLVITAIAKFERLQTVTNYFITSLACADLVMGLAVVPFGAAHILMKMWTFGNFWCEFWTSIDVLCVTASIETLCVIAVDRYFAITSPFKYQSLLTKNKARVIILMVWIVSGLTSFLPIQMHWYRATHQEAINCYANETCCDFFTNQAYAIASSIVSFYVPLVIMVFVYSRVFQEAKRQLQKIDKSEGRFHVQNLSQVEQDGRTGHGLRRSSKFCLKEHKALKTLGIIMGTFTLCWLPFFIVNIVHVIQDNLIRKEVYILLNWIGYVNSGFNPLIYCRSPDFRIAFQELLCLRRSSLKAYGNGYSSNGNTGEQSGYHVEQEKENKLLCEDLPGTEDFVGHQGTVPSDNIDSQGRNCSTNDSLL
Sequence of D(2) dopamine receptor (Homo sapiens) (P14416 whole entry, looked up): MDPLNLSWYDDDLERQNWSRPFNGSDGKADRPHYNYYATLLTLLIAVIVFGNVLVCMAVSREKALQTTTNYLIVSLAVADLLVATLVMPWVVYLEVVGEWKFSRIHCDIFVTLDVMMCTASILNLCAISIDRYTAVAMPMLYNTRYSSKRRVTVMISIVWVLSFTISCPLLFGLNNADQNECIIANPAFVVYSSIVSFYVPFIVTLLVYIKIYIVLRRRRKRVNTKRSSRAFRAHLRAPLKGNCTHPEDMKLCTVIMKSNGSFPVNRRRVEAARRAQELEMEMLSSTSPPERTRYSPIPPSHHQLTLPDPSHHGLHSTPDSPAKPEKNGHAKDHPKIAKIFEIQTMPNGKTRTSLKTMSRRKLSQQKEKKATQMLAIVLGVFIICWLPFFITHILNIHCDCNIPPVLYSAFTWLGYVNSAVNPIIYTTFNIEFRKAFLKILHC

Structure (SMILES) | Potency [1] | Potency [2] | Potency [3] | Potency [4] | Potency [5] | Potency [6] | Potency [7] | Potency [8] | Potency [9] | Potency [10] | Potency [11] | Potency [12] | Potency [13] | Potency [14] | Potency [15] | Potency [16] | Potency [17] | Potency [18] | Potency [19] | Potency [20]
C=C(C)C(=O)OCC(CC)CCCC (stereo unspecified) | inactive | inactive | inactive | inactive | inactive | inactive | inactive | inactive | inactive | inactive | inactive | inactive | inactive | inactive | inactive | inactive | inactive | inactive | inactive | –
ClCc1ccccn1 | inactive | inactive | inactive | inactive | inactive | inactive | inactive | inactive | inactive | inactive | inactive | – | inactive | inactive | – | inactive | inactive | inactive | inactive | –
O=c1n(Cl)c(=O)n(Cl)c(=O)n1Cl | inactive | inactive | inactive | inactive | inactive | inactive | inactive | inactive | inactive | inactive | inactive | inactive | inactive | inactive | inactive | inactive | inactive | – | inactive | –
O=C1CCCO1 | inactive | inactive | inactive | inactive | inactive | inactive | inactive | inactive | inactive | inactive | inactive | 14.6 µM (active) and inactive | inactive | inactive | inactive | inactive | – | inactive | inactive | –
CN(C)c1ccc(C(=O)c2ccc(N(C)C)cc2)cc1 | inactive | 67.9 µM (active) and 54.5 µM (active) | inactive | inactive | inactive | inactive | – | – | 11.4 µM (active) | inactive | inactive | inactive | inactive | – | inactive | inactive | inactive | inactive | inactive | inactive
CCNc1nc(NC(C)C)nc(OC)n1 | inactive | inactive | inactive | inactive | inactive | inactive | – | – | inactive | inactive | inactive | inactive | inactive | inactive | – | inactive | inactive | inactive | inactive | inactive
COC(=O)[C@@H](N)CCCN/C(N)=N/[N+](=O)[O-] | inactive | inactive | inactive | inactive | inactive | inactive | inactive | inactive | inactive | inactive | inactive | inactive | inactive | inactive | inactive | inactive | – | inactive | inactive | –
C[C@]12CCC(=O)C=C1CC[C@@H]1[C@@H]2CC[C@]2(C)C(=O)CC[C@@H]12 | inactive | inactive | inactive | inactive | inactive | inactive | inactive | inactive | inactive | inactive | – | – | inactive | – | – | inactive | inactive | inactive | inactive | –
O=NN1CCCCCC1 | inactive | inactive | inactive | inactive | inactive | inactive | inactive | inactive | inactive | inactive | inactive | inactive | inactive | inactive | inactive | inactive | – | inactive | inactive | –
CCC[N+](=O)[O-] | 2.68 µM (active) and inactive | inactive | inactive | inactive | inactive | inactive | 44.9 µM (active) and inactive | inactive | inactive | inactive | inactive | inactive | inactive | inactive | inactive | inactive | inactive | – | inactive | –
CC(C)(O)C#N | inactive | inactive | inactive | inactive | inactive | inactive | inactive | inactive | inactive | inactive | – | inactive | inactive | inactive | inactive | inactive | inactive | inactive | inactive | –
CCCCCCC1CCOC1=O (stereo unspecified) | inactive | inactive | inactive | inactive | inactive | inactive | – | inactive | inactive | inactive | inactive | inactive | inactive | inactive | inactive | inactive | – | inactive | – | –
Cl[C@H]1OCCO[C@@H]1Cl | inactive | inactive | inactive | inactive | inactive | inactive | inactive | inactive | – | inactive | inactive | inactive | inactive | – | inactive | inactive | inactive | inactive | inactive | –
CC(C)Nc1ccc(Nc2ccccc2)cc1 | 30.5 µM (active) | 9.65 µM (active) and 24.3 µM (active) | inactive | inactive | inactive | inactive | 36.2 µM (active) and 45.8 µM (active) | – | inactive | 11.8 µM (active) and 16.8 µM (active) | inactive | 11.9 µM (active) | inactive | – | – | inactive | – | – | – | –
CC(C)Oc1cc(-n2nc(C(C)(C)C)oc2=O)c(Cl)cc1Cl | inactive | inactive | inactive | inactive | inactive | inactive | – | inactive | – | inactive | – | inactive | inactive | inactive | inactive | inactive | inactive | inactive | inactive | inactive
